# Bioassay records deposited in PubChem BioAssay by National Center for Advancing Translational Sciences (NCATS).
# Hits are enriched below; roughly 9.2% of the tested compounds scored in any of these assays.
# SMN2 splice enh – qHTS Assay for Enhancers of SMN2 Splice Variant Expression. AID 1458, 2008. Potency, µM (doses to about 46.1 µM), for the others: at the top dose activity change, positive = activation, hits mostly activators. HEK293 SMN2-luciferase splicing reporter, luminescence, 30-36 h. 210,000 compounds, 2.8% hits; note: % of control where 0% means no effect; nearly all actives have a fitted effect of over 55% in size
#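 HEK293 cells carry an SMN2 […]–luciferase reporter in which exon 7 inclusion puts luciferase in frame. Cells were plated 10-12 h before compound addition, then incubated 30-36 h at 37C. ONE-Glo luminescence was read; sodium butyrate at 4.5 mM final served as control.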
# Rab9 prom act – qHTS Assay for Rab9 Promoter Activators. Huh7 Rab9 promoter-luciferase reporter, luminescence, 24 h. Potency, µM (top dose mostly 9.22 µM), for the others: at the highest dose activation, negative = inhibition, actives largely listed as activators. 320,000 compounds, 2.8% hits; note: % of control where 0% means no effect; nearly all actives have a fitted effect of over 60% in size
#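 Cell-based reporter: Huh7 stable for Rab9 promoter-driven luciferase, plated in reduced-serum medium with 10% FBS at 1500 cells/well, compound-treated 24 h at 37 °C, luminescence read after 10 min reagent.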
# ELG1 genotox – qHTS screen for small molecules that induce genotoxicity in human embryonic kidney (HEK293T) cells expressing luciferase-tagged ELG1; 330,000 compounds, 1.3% hits; Potency, µM (top dose mostly 46 µM), for the others: top-dose activity change, positive = activation, hits mostly activators; HEK293T ELG1-luciferase reporter, luminescence, 16 h; note: % of control where 0% means no effect; nearly all actives have a fitted effect of over 60% in size
#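 Quantitative HTS format in 1536-well plates. HEK293T ELG1-luciferase reporter cells receive test compound and are incubated 16 hr at 37 °C, 5% CO2; ONE-Glo added, 30 min room temperature, then luminescence read.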
# ELG1 DNA repair – qHTS screen for small molecules that inhibit ELG1-dependent DNA repair in human embryonic kidney (HEK293T) cells expressing luciferase-tagged ELG1. Potency, µM (doses to about 46.1 µM), for inactives: at the highest dose activity change, negative = inhibition, hits mostly inhibitors. HEK293T ELG1-luciferase reporter, luminescence, 16 h; DNA damage induced by 5-fluorouridine. 330,000 compounds, 2.3% hits; note: % is set by controls: 0 for no effect and ±100 for the full control effect; nearly all actives have a fitted effect of over 55% in size
#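 DMSO vehicle served as the neutral condition. Each well held 2,000 cells given 5-fluorouridine plus compound; after 16 hr at 37 °C/5% CO2, ONE-Glo was added and luciferase measured 30 min later.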
# NPC1 prom act – qHTS Assay for NPC1 Promoter Activators; Huh7 NPC1 promoter luciferase reporter, 24 h; 320,000 compounds, 2.4% hits; Potency, µM (top dose mostly 9.22 µM), for inactives: at the top dose activation, hits mostly activators; AID 485313, 2010; note: % of control where 0% means no effect; nearly all actives have a fitted effect of over 60% in size
#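 Cells: Huh7 expressing luciferase under the NPC1 promoter, 1500/well. Seeded 2 h, compound added, incubated 24 h at 37 °C. Luciferase reagent, 10 min ambient, then luminescence.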
# FLuc counter – qHTS profiling assay for firefly luciferase inhibitor/activator using purifed enzyme and Km concentrations of substrates (counterscreen for miR-21 project) | 360,000 compounds, 6.9% hits | Potency, µM (titrated, usually from 57.5 µM), for the others: top-dose activity change, negative = inhibition, hits mostly inhibitors | purified FLuc, Km substrates, luminescence inhibition | Luciferin 4-monooxygenase (Photinus pyralis), P08659;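 note: plate controls were vehicle for no effect and reference inhibitor for full effect; nearly all actives have a fitted effect of over 55% in size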
# Target sequence (P08659 whole entry, looked up): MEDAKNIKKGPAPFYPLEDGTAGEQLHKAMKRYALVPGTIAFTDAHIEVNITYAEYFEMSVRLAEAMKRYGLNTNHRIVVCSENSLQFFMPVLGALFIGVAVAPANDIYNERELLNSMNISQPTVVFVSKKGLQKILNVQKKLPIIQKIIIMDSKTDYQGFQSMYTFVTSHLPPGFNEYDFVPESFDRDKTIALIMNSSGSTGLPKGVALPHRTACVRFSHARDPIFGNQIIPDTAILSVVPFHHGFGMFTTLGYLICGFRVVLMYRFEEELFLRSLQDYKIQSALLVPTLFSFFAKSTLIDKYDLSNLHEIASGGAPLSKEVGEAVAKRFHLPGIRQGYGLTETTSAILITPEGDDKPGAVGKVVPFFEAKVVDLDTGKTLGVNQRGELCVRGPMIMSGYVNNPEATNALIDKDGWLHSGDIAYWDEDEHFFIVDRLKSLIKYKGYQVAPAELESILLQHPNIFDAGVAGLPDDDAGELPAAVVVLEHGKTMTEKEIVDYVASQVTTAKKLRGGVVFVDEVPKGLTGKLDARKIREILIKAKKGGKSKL
#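 Purified P. pyralis luciferase, 10 nM final, with Km-level 10 uM D-luciferin and 10 uM ATP in 50 mM Tris acetate pH 7.5, 10 mM Mg acetate, 0.01% Tween-20, 0.05% BSA; 6-point qHTS titration about 60 µM downward; luminescence read.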
# Numbers without * were called inactive; u = inconclusive; x = no result given; [ ] = dose if it differs, or a comment. Calls come from the whole dose curve; as a rule, active = well fitted curve in the direction sought with a large enough effect; inconclusive = small, poorly fitted or top-dose-only effect, or another doubt; inactive = no such curve, though single readings can be large; an effect the other way counts as inactive or inconclusive. Potency is the fitted concentration of half-maximal effect.
SMILES,SMN2 splice enh,Rab9 prom act,ELG1 genotox,ELG1 DNA repair,NPC1 prom act,FLuc counter
CC(C)c1nn2c(N)c(/C=C3\C=Nc4ccccc43)c(=O)nc2s1,x,-6%,4%,-17%,1%,u
CC(C)c1ccc(N2C=Nc3ccc(C(C)C)cc3C2)cc1,x,11%,u,-9%,6%,u
c1ccc(Cc2ccc(OCCn3cncn3)cc2)cc1,-28%,0%,u,0%,-3%,1%
CCC(=O)Nc1cc(C(=O)OCC(=O)c2ccccc2)ccc1C,x,u,u,u,u,12µM*
COc1ccc(CNC(=O)Cn2ncn3c(cc4ccccc43)c2=O)cc1,x,-3%,2%,0%,2%,1%
CCOC(=O)Cc1csc(SCC(=O)c2c(N)n(CC(C)C)c(=O)n(C)c2=O)n1,-54%,-16%,-6%,5.2µM*,-10%,3%
CC1=Nn2c(nc3sc4c(c3c2=O)CCCC4)SC1,10µM*,u,u,u,25%,21µM*
CC(=O)Nc1scc(C)c1-c1nc2ccccc2s1,x,-2%,-6%,-1%,-2%,4%
Nc1ccc(-c2ccc(C(=O)O)s2)cn1,14%,2%,2%,u,8%,19µM*
OC1CCC(NC(=S)Nc2ccc(SC(F)F)cc2)CC1 (stereo not drawn),16µM*,u,u,u,u,21µM*
CC(=O)Nc1nc(-c2ccc3c(c2)CCN3S(C)(=O)=O)cs1,10µM*,2.5µM*,u,u,u,21µM*
COc1ccc2cc(Br)ccc2c1CC(=O)NC(C)(C)C,-47%,-12%,4%,u,1%,-6%
COc1cccc(NC(=O)CN(C)C(=O)C2=COCCO2)c1,x,-2%,1%,13%,-1%,4%
O=c1c2cc(Br)ccc2nc(-c2ccc(Cl)cc2)n1O,x,1%[1.84 µM],-11%,u,-1%,0%
Cc1ccc2nc(NC(=O)CN3C(=O)NC4(CCCC4)C3=O)sc2c1,x,-3%,0%,u,-6%,9.5µM*
O=C(O)c1ccccc1C(=O)Nc1nc(-c2ccc3ccccc3c2)cs1,x,u,8%,u,1%,17µM*
O=C(Nc1ccc(O)c(C(=O)O)c1)c1cccc(NC(=O)c2ccco2)c1,x,-5%,-1%,3%,-1%,11µM*
O=C(COC(=O)Cc1ccsc1)Nc1ccc(Br)cc1,x,-4%,6%,8%,-2%,u
Cc1ccccc1NC(=O)Cn1nc(C(=O)O)c2ccccc2c1=O,x,-2%,1%,2%,-4%,-1%
Cc1ccc(CC2SC(N=C(N)N)=NC2=O)cc1 (stereo not drawn),x,0%[1.84 µM],6%,15%,-3%,-2%
O=C(Cc1ccc(F)cc1)Nc1nnc(SCC(=O)N2CCCCC2)s1,-9%,-8%,0%,-3%,-4%,0%
COc1ccc(-c2csc(C)n2)cc1Br,17%,25%,u,u,14%,15µM*
O=C(Nc1cc(F)ccc1F)N1CCC(CN2CCOCC2)CC1,x,x,x,x,x,1%
C=C(C(C)=O)C(O)c1cccc(OC)c1 (stereo not drawn),5%,x,x,x,x,x
Cc1cc(C)n(-c2nc(C(=O)O)cs2)n1,9%,-2%,2%,14%,-3%,-15%
SMILES,SMN2 splice enh,Rab9 prom act,ELG1 genotox,ELG1 DNA repair,NPC1 prom act,FLuc counter
Cc1ccc(-c2cn3cccnc3n2)cc1,x,u,-16%,u,2.8µM*,15µM*
O=Cc1cn(CC(=O)N2CCCCC2)c2ccccc12,-3%,-3%,0%,10%,-1%,4%
O=C(O)CSc1nnc(NC(=O)c2ccc3c(c2)OCO3)s1,-28%,-3%,-12%,-10%,-4%,1.9µM*
Cc1ccc(OCc2ccc(C(=O)N3CCOCC3)cc2)cc1C,11µM*,1.4µM*,u,u,3.5µM*,6.7µM*
Nc1c(C(=O)Nc2ccccc2Cl)nnn1-c1ccc2c(c1)OCCO2,x,1.1µM*,u,u,0.79µM*,1.1µM*
COc1ccc(C(=O)NCC(=O)OCC(=O)N2CCC(C)CC2)cc1OC,0%,-1%,-1%,-8%,-2%,5%
CC(C)(C)c1ccc(OCC(=O)N2CCCCCC2)c(Br)c1,13µM*,u,u,u,u,15µM*
Cc1nnsc1S(=O)c1ccc(Br)cc1 (stereo not drawn),x,-12%,2%,u,-7%,1%
CCCCOC(=O)Oc1ccc2c(=O)c(Oc3cccc(C)c3)coc2c1,13µM*,20%,25%,u,9%,-15%
Cc1ccc(OC(=O)c2cc(=O)c3ccccc3o2)cc1,3%,1%,1%,10%,-1%,0%
COc1cc(S(=O)(=O)N2CCOCC2)ccc1NC(=O)c1cc2c(s1)CCC2,6%,-8%,-2%,-27%,-1%,6%
COc1cc(/C=C(/C(=O)c2cccs2)c2nc3ccccc3[nH]2)ccc1O,-27%,13%,-5%,u,1%,6.7µM*
CCC1CSC(Nc2ccc(C(=O)/C=C/c3ccc(OC)c(OC)c3)cc2)=N1 (stereo not drawn),-59%,-19%,-17%,21µM*,-15%,24µM*
COc1cccc(NC(=O)COC(=O)c2ccccc2F)c1,10%,1%,-1%,-3%,-1%,12µM*
CC(C)[C@H](NC(=O)[C@H]1N2C(=O)c3ccccc3C2SC1(C)C)C(=O)NCc1ccco1 (stereo partly drawn),x,-5%,-3%,-10%,-2%,-1%
CC(O)C(C(=O)OCc1ccc([N+](=O)[O-])cc1)N1C(=O)c2ccccc2C1=O (stereo not drawn),x,-5%,-4%,-3%,-4%,1%
Cc1ccc2c(CN3CCN(S(=O)(=O)/C=C/c4ccccc4)CC3)cc(=O)oc2c1,-10%,0%,-4%,-13%,-2%,-4%
O=C(c1cc(-c2ccccc2)on1)N1CCN(c2ccccc2)CC1,x,-2%,-5%,10%,1%,24µM*
COc1ccc(CCN2C(=O)NC(NS(=O)(=O)c3ccc(N)cc3)(C(F)(F)F)C2=O)cc1OC (stereo not drawn),-11%,-5%,5%,9%,-1%,0%
